The campaign covered roughly 5,500 compounds. About 2,000 (36%) were called active. Roughly 18% stayed inconclusive and do not appear here. No stated cut-off is given here; in the data, active means normalized growth mostly below about 0.91 (no sharp cut-off); inconclusive means no clear call, values can overlap the other calls; inactive means mostly above about 0.92. The list shows a part of the results.
Experiment: chemical genetic growth profiling, strain panel (AID 1159580);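 further: tested at 20 µM; growth read once vehicle control cultures reached saturation at 30 °C; 1 = growth at the plate median or of vehicle wells; lower values mean less growth of the strain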
Conditions: growth OD

Measured: normalized growth

Cn1c([N+](=O)[O-])cnc1COC(N)=O
inactive: S. cerevisiae deletion strains, locus YJR075W, strain HOC1, active compounds read low 1.02 | S. cerevisiae deletion strains, locus YKL009W, strain mrt4, active compounds read low 1.01 | S. cerevisiae deletion strains, locus YKL068W, active compounds read low 0.991 | S. cerevisiae deletion strains, locus YKL085W, strain MDH1 (second series), active compounds read low 0.994 | S. cerevisiae deletion strains, locus YKL085W, strain MDH1, active compounds read low 0.994 | S. cerevisiae deletion strains, locus YKL160W, strain elf1, active compounds read low 1.02 | S. cerevisiae deletion strains, locus YKL190W, strain CNB1, active compounds read low 1 | S. cerevisiae deletion strains, locus YKR001C, strain vps1, active compounds read low 0.976 | S. cerevisiae deletion strains, locus YKR026C, strain gcn3, active compounds read low 0.998 | S. cerevisiae deletion strains, locus YKR091W, strain srl3, active compounds read low 0.998 | S. cerevisiae deletion strains, locus YLL001W, strain dnm1, active compounds read low 1.03 | S. cerevisiae deletion strains, locus YLL026W, active compounds read low 1 | S. cerevisiae deletion strains, locus YLL041C, strain sdh2, active compounds read low 0.993 | S. cerevisiae deletion strains, locus YLR027C, strain aat2, active compounds read low 1.01 | S. cerevisiae deletion strains, locus YLR039C, strain RIC1, active compounds read low 1.02 | S. cerevisiae deletion strains, locus YLR058C, strain SHM2, active compounds read low 1.01 | S. cerevisiae deletion strains, locus YLR102C, strain apc9, active compounds read low 0.986 | S. cerevisiae deletion strains, locus YLR113W, strain HOG1, active compounds read low 1.03 | S. cerevisiae deletion strains, locus YLR221C, strain rsa3, active compounds read low 0.978 | S. cerevisiae deletion strains, locus YLR258W, strain gsy2, active compounds read low 1.02 | S. cerevisiae deletion strains, locus YLR262C, strain YPT6 (second series), active compounds read low 1 | S. cerevisiae deletion strains, locus YLR262C, strain YPT6, active compounds read low 1.05 | S. cerevisiae deletion strains, locus YLR268W, strain sec22, active compounds read low 0.991 | S. cerevisiae deletion strains, locus YLR320W, strain mms22, active compounds read low 0.983 | S. cerevisiae deletion strains, locus YLR330W, strain CHS5, active compounds read low 1.01 | S. cerevisiae deletion strains, locus YLR342W, strain FKS1 (second series), active compounds read low 0.982 | S. cerevisiae deletion strains, locus YLR342W, strain FKS1, active compounds read low 0.998 | S. cerevisiae deletion strains, locus YLR357W, strain rsc2, active compounds read low 0.989 | S. cerevisiae deletion strains, locus YLR370C, strain arc18, active compounds read low 1.02 | S. cerevisiae deletion strains, locus YLR371W, strain rom2, active compounds read low 0.988 | S. cerevisiae deletion strains, locus YLR384C, strain iki3, active compounds read low 1 | S. cerevisiae deletion strains, locus YLR418C, strain cdc73, active compounds read low 0.962 | S. cerevisiae deletion strains, locus YML016C, strain PPZ1, active compounds read low 1 | S. cerevisiae deletion strains, locus YML032C, strain rad52, active compounds read low 0.984 | S. cerevisiae deletion strains, locus YML120C, strain ndi1, active compounds read low 0.999 | S. cerevisiae deletion strains, locus YML124C, strain tub3, active compounds read low 0.99 | S. cerevisiae deletion strains, locus YMR058W, strain fet3, active compounds read low 1.01 | S. cerevisiae deletion strains, locus YMR078C, strain ctf18, active compounds read low 0.983 | S. cerevisiae deletion strains, locus YMR125W, strain sto1, active compounds read low 0.991 | S. cerevisiae deletion strains, locus YMR129W, active compounds read low 1.01 | S. cerevisiae deletion strains, locus YMR205C, strain PFK2, active compounds read low 0.982 | S. cerevisiae deletion strains, locus YMR223W, strain ubp8, active compounds read low 0.994 | S. cerevisiae deletion strains, locus YMR231W, strain pep5, active compounds read low 1.01 | S. cerevisiae deletion strains, locus YMR263W, strain SAP30, active compounds read low 1.01 | S. cerevisiae deletion strains, locus YMR307W, strain GAS1, active compounds read low 0.981 | S. cerevisiae deletion strains, locus YNL067W, strain RPL9B, active compounds read low 1.01 | S. cerevisiae deletion strains, locus YNL071W, strain lat1, active compounds read low 1 | S. cerevisiae deletion strains, locus YNL153C, strain GIM3, active compounds read low 1.01 | S. cerevisiae deletion strains, locus YNL183C, strain NPR1, active compounds read low 0.957 | S. cerevisiae deletion strains, locus YNL209W, strain ssb2, active compounds read low 1.01 | S. cerevisiae deletion strains, locus YNL233W, strain BNI4, active compounds read low 1.01 | S. cerevisiae deletion strains, locus YNL248C, strain rpa49, active compounds read low 0.995 | S. cerevisiae deletion strains, locus YNL250W, strain rad50, active compounds read low 0.986 | S. cerevisiae deletion strains, locus YNL271C, strain bni1, active compounds read low 0.978 | S. cerevisiae deletion strains, locus YNL298W, strain CLA4, active compounds read low 0.988 | S. cerevisiae deletion strains, locus YNL307C, strain MCK1, active compounds read low 0.984 | S. cerevisiae deletion strains, locus YNL322C, strain KRE1 (second series), active compounds read low 1.02 | S. cerevisiae deletion strains, locus YNR049C, strain mso1, active compounds read low 1.01 | S. cerevisiae deletion strains, locus YNR052C, strain pop2, active compounds read low 0.989 | S. cerevisiae deletion strains, locus YOL006C, strain TOP1, active compounds read low 1.05 | S. cerevisiae deletion strains, locus YOL012C, strain htz1 0.743 | S. cerevisiae deletion strains, locus YOL147C, strain pex11, active compounds read low 0.981 | S. cerevisiae deletion strains, locus YOR001W, strain rrp6, active compounds read low 0.963 | S. cerevisiae deletion strains, locus YOR061W, strain CKA2, active compounds read low 1.01 | S. cerevisiae deletion strains, locus YOR069W, strain VPS5, active compounds read low 1 | S. cerevisiae deletion strains, locus YOR070C, strain gyp1, active compounds read low 0.996 | S. cerevisiae deletion strains, locus YOR080W, strain dia2, active compounds read low 1.01 | S. cerevisiae deletion strains, locus YOR083W, strain WHI5, active compounds read low 1.03 | S. cerevisiae deletion strains, locus YOR106W, strain vam3, active compounds read low 1.03 | S. cerevisiae deletion strains, locus YOR136W, strain idh2, active compounds read low 0.978 | S. cerevisiae deletion strains, locus YOR144C, strain elg1, active compounds read low 0.972 | S. cerevisiae deletion strains, locus YOR184W, strain ser1, active compounds read low 1.01 | S. cerevisiae deletion strains, locus YOR231W, strain MKK1, active compounds read low 0.997 | S. cerevisiae deletion strains, locus YOR265W, strain rbl2, active compounds read low 1 | S. cerevisiae deletion strains, locus YOR270C, strain vph1, active compounds read low 1 | S. cerevisiae deletion strains, locus YOR290C, strain snf2, active compounds read low 1.03 | S. cerevisiae deletion strains, locus YOR316C, strain cot1, active compounds read low 0.993 | S. cerevisiae deletion strains, locus YPL051W, strain arl3, active compounds read low 1.03 | S. cerevisiae deletion strains, locus YPL078C, strain atp4, active compounds read low 1.03 | S. cerevisiae deletion strains, locus YPL106C, strain sse1, active compounds read low 1.02 | S. cerevisiae deletion strains, locus YPL240C, strain hsp82, active compounds read low 1.01 | S. cerevisiae deletion strains, locus YPL241C, strain CIN2, active compounds read low 1.01 | S. cerevisiae deletion strains, locus YPL256C, strain CLN2, active compounds read low 0.999 | S. cerevisiae deletion strains, locus YPR119W, strain clb2, active compounds read low 0.981 | S. cerevisiae deletion strains, locus YPR141C, strain kar3, active compounds read low 0.983 | S. cerevisiae deletion strains, locus YPR163C, strain tif3, active compounds read low 0.99 | S. cerevisiae deletion strains, locus YPR167C, strain met16, active compounds read low 0.992 | S. cerevisiae deletion strains, strain wtn01, active compounds read low 0.984 | S. cerevisiae strains, strain wild type, active compounds read low 1.01
